The nature of experiment [1]: qHTS drug screen for cell cycle checkpoint inhibitors in PARPi-resistant BRCA-mutant ovarian cancer cell lines. (AID 1963452). The following applies: PEO1/OlaR viability, CellTiter-Glo luminescence, 96 h, stronger effect = lower value. A digest of the protocol: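 PEO1, PEO4 and PEO1/OlaR ovarian cancer cells, 600 per well, exposed 96 h at 37C to a dilution series. Viability read by CellTiter-Glo luminescence, normalized to DMSO and empty wells; activity summarized as Z-AUC.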
For orientation: qHTS replaces the single test concentration by a dilution series.

Experiment [2] is described as follows: qHTS for identification of novel therapeutic agents for treatment of microphthalmiaassociated transcription factor (MiT) renal cell carcinoma (RCC) (AID 1963991). Note: potency is the fitted concentration of half-maximal effect. The following applies: CellTiter-Glo, 48 h; for Potency: active = Z-AUC below -0.8 in all three lines; for z-score: stronger effect = lower value. The gist of the method:
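Viability of three TFE3-fusion renal carcinoma lines measured by CellTiter-Glo after 48 h treatment with each of 1912 compounds at 11 concentrations. Responses scaled between DMSO (100%) and empty wells (0%) before curve fitting.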

The nature of experiment [3]: qHTS profiling for inhibitors of Plasmodium falciparum proliferation (AID 504749; active = well fitted inhibition curve with a large enough effect;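 note: 0% = DMSO vehicle and full inhibition = artemisinin control; nearly all actives have a fitted effect of over 60% in size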). The following applies: P. falciparum in erythrocytes, SYBR Green DNA, 72 h, at 28.7 µM (top of the series). The gist of the method:
(§1)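 P. falciparum-infected erythrocytes (0.3% parasitemia, 2.5% hematocrit) incubated with compound 72 h at 37 C, 5% CO2. Parasite DNA detected by SYBR Green after lysis, overnight at room temperature; normalised to 0.29 uM artemisinin and DMSO.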

For a further experiment, the system named is 3D7. The experiment is described as above. The conditions noted are these: P. falciparum in erythrocytes, SYBR Green DNA, 72 h; series mostly up to 28.7 µM. A digest of the protocol: as §1
For the next experiment, the system named is 7G8. The experiment is described as above. The following applies: P. falciparum in erythrocytes, SYBR Green DNA, 72 h; series mostly up to 28.7 µM. The gist of the method:
as §1

In another experiment the test system is AA1029. The experiment is described as above. The following applies: P. falciparum in erythrocytes, SYBR Green DNA, 72 h; series mostly up to 28.7 µM. A digest of the protocol:
as §1

The next experiment concerns AS120. The description is as above. The following applies: P. falciparum in erythrocytes, SYBR Green DNA, 72 h; series mostly up to 28.7 µM. A digest of the protocol: as §1
Another experiment concerns ATS189. Described as above. The following applies: P. falciparum in erythrocytes, SYBR Green DNA, 72 h; series mostly up to 28.7 µM. The gist of the method: as §1
The mark [4] stands for this setting: measured here: PEO1 parental Z-AUC.
Where [5] appears, read: TFE3-RCC UOK109 viability, measured here: UOK109 Z-AUC.
[6] abbreviates: TFE3-RCC viability, measured here: UOK124 Z-AUC.
Setting [7] is: TFE3-RCC viability, measured here: UOK145 Z-AUC.

Records with an inconclusive call do not appear. The source made the active and inactive calls. Unless noted, calls come from the whole dose curve.

Consider `Cc1cnc(Nc2ccc(CN3CCOCC3)cc2)nc1Nc1cccc(S(=O)(=O)NC(C)(C)C)c1`, for which the Z-AUC is -2.02 (inactive) in experiment [1], -1.2 in experiment [1] (setting [4]) and -1.56 in experiment [1] (measured here: PEO4 Z-AUC). Further, the Potency in experiment [2] (TFE3-RCC UOK109 viability) is 4180 nM (active). Also, the z-score in experiment [2] (setting [5]) was -1.32; in experiment [2] (setting [6]), -0.971; in experiment [2] (setting [7]), -1.1.
As for `OCCN1C[C@H](O)[C@@H](O)[C@H](O)[C@@H]1CO`, the z-score was found to be 0.705 in experiment [2] (setting [5]), 0.522 in experiment [2] (setting [6]) and 1.03 in experiment [2] (setting [7]).
In the same order, the values of `COC1=C(OC)C(=O)C(CC=C(C)CCC=C(C)CCC=C(C)CCC=C(C)CCC=C(C)CCC=C(C)CCC=C(C)CCC=C(C)CCC=C(C)CCC=C(C)C)=C(C)C1=O` are 0.576, 0.211 and 0.661.
In the same order, the values of `O=C(C=CC=Cc1ccc2c(c1)OCO2)N1CCCCC1` are 0.531, 0.306 and 0.432.
Taken in the same sequence, the figures for `Cc1cc(-c2nnc3n2CCCCC3)c(C)n1-c1ccccc1` were 0.931, 0.469 and 0.656.
Take `Nc1nc(=O)n([C@H]2CSC(CO)O2)cc1F` (stereo not given in full): the z-score came to 0.159 in experiment [2] (setting [5]), 0.427 in experiment [2] (setting [6]) and 0.298 in experiment [2] (setting [7]).
Consider `NC[C@H]1O[C@H](O[C@H]2[C@@H](O)[C@@H](O[C@H]3O[C@H](CO)[C@@H](O)[C@H](N)[C@@H]3O)[C@H](N)C[C@@H]2N)[C@H](N)C[C@H]1O`, for which the z-score in experiment [2] (setting [5]) was found to be 2.03; in experiment [2] (setting [6]), 0.18; in experiment [2] (setting [7]) it was 1.86.
`c1cc(N[C@@H]2CCNC2)nc(-c2cnc3ccc(-c4cn[nH]c4)cn23)c1`: the Z-AUC was -1.39 (inactive) in experiment [1], -0.698 in experiment [1] (setting [4]) and -0.866 in experiment [1] (measured here: PEO4 Z-AUC).
`OCC(O)C(O)C(O)CO` (stereo not given): the z-score is 0.353 in experiment [2] (setting [5]), 0.172 in experiment [2] (setting [6]) and 0.47 in experiment [2] (setting [7]). Also, the activity, negative = inhibition in experiment [3] (parasite line A) is 4.99% (inactive); in experiment [3] (parasite line B), 7.38% (inactive). In addition, the Potency result in the experiment on 3D7, in the experiment on 7G8, with AA1029, in the experiment on AS120 and with ATS189 was “inactive” in each case.
Regarding `C[C@](Cc1c[nH]c2ccccc12)(NC(=O)OC1C2CC3CC(C2)CC1C3)C(=O)NC[C@H](NC(=O)CCC(=O)O)c1ccccc1` (stereo not given in full), the Z-AUC was -0.246 (inactive) in experiment [1], -0.184 in experiment [1] (setting [4]) and -0.0323 in experiment [1] (measured here: PEO4 Z-AUC).
In the same order, the values of `CCN(CC)CCCCNc1ncc2c(n1)N(C)C(=O)N(c1c(Cl)c(OC)cc(OC)c1Cl)C2` are 0.806 (inactive), 1.27 and 0.972.
With `CS(=O)(=O)N1CCc2c(-c3cnc(N)nc3)nc(N3CCOCC3)nc21`, the Z-AUC in experiment [1] is -0.521 (inactive); in experiment [1] (setting [4]) it was -0.562; in experiment [1] (measured here: PEO4 Z-AUC) it was 0.0155. The Potency in experiment [2] (TFE3-RCC UOK109 viability) is 93.5 nM (active). For the same compound, the results for the z-score in experiment [2] (setting [5]), in experiment [2] (setting [6]) and in experiment [2] (setting [7]) were -2.02, -1.41 and -1.55, respectively.
Take `O=C1NC(=O)[C@@H](c2cn3c4c(cccc24)CCC3)[C@H]1c1c[nH]c2ccccc12`: in experiment [2] (TFE3-RCC UOK109 viability), the Potency is 935 nM (active). Moreover, the figures for the z-score in experiment [2] (setting [5]), in experiment [2] (setting [6]) and in experiment [2] (setting [7]) were -1.28, -0.931 and -1.11, respectively.
